# Results from the supplement of paper PMC8728848.
# The entries come from a sample that favours the strongest signals as a whole.
# B1: GH95CBM (Clostridium perfringens) (protein)
# chain: EKVAVETSVYLSELEWKSASTGYGEIQKDASCDGNTITLKGENGEKVSYDKGIGTHAHSEIVYSLEGLDYYDYFETFVGVDQEMAGTVASISFEVYLDNEKVFDSGLMTGDTTQKHVKVPIAGKNTLKLVVKDGGDSIGSDHGSFGDAKLT
# Key:
# Test in all cases: glycan array binding signal (z-score within array); higher = stronger binding
# Conditions in all cases: glycan notation: IUPAC condensed, linker removed
# [1] = molecular target: Fuc(a1-2)Gal(b1-4)GlcNAc6S
# In short: (§1)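 Arrays were curated from the Consortium for Functional Glycomics database, 3228 in total, and kept only where the protein sequence was available. Binding is expressed as a within-array Z-score. This score was averaged across arrays of the same protein sequence at different concentrations or buffers and across linkers, and negative values can be read as non-binding.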
# [2] = molecular target: Fuc(a1-2)Gal(b1-4)[Fuc(a1-3)]GlcNAc
# In short: as §1
# [3] = molecular target: Fuc(a1-2)Gal6S(b1-4)GlcNAc
# In short: as §1
# [4] = molecular target: Fuc(a1-2)[Gal(a1-3)]Gal(b1-3)GlcNAc
# In short: as §1
# [5] = molecular target: Fuc(a1-2)[GalNAc(a1-3)]Gal
# In short: as §1
# [6] = molecular target: Gal(a1-3)Gal(b1-4)[Fuc(a1-3)]GlcNAc
# In short: as §1
# [7] = molecular target: Gal(b1-2)Gal
# In short: as §1
# [8] = molecular target: Gal(b1-3)GalNAc(b1-3)Gal(a1-4)Gal(b1-4)Glc
# In short: as §1
# [9] = molecular target: Gal(b1-3)[Fuc(a1-4)]GlcNAc(b1-3)Gal(b1-3)[Fuc(a1-4)]GlcNAc
# In short: as §1
# [10] = molecular target: Gal(b1-4)GalNAc(b1-3)[Fuc(a1-2)]Gal(b1-4)GlcNAc
# In short: as §1
# [11] = molecular target: Gal(b1-4)GlcNAc(a1-6)Gal(b1-4)GlcNAc
# In short: as §1
# [12] = molecular target: Gal(b1-4)GlcNAc(b1-3)[Gal(b1-4)GlcNAc(b1-6)]Gal(b1-4)GlcNAc
# In short: as §1
# [13] = molecular target: Gal(b1-4)GlcNAc(b1-3)[GlcNAc(b1-6)]Gal(b1-4)GlcNAc
# In short: as §1
# [14] = molecular target: Gal(b1-4)GlcNAc(b1-6)[Gal(b1-3)]GalNAc
# In short: as §1
# [15] = molecular target: GalNAc(b1-3)Gal
# In short: as §1
# [16] = molecular target: GalNAc(b1-3)Gal(a1-4)Gal(b1-4)GlcNAc
# In short: as §1
# [17] = molecular target: GlcA(b1-6)Gal
# In short: as §1
# [18] = molecular target: GlcNAc(b1-3)Gal(b1-4)Glc
# In short: as §1
# [19] = molecular target: GlcNAc(b1-4)GlcNAc(b1-4)GlcNAc(b1-4)GlcNAc(b1-4)GlcNAc
# In short: as §1
# [20] = molecular target: GlcNAc(b1-6)Gal(b1-4)GlcNAc
# In short: as §1
# [21] = molecular target: Man(a1-2)Man(a1-3)[Man(a1-2)Man(a1-6)]Man(a1-6)[Man(a1-2)Man(a1-2)Man(a1-3)]Man
# In short: as §1
# [22] = molecular target: Neu5Ac(a2-3)Gal(b1-3)[Fuc(a1-4)]GlcNAc(b1-3)Gal(b1-4)[Fuc(a1-3)]GlcNAc
# In short: as §1
# [23] = molecular target: Neu5Ac(a2-3)Gal(b1-4)GlcNAc(b1-2)Man(a1-3)[Neu5Ac(a2-6)Gal(b1-4)GlcNAc(b1-2)Man(a1-6)]Man(b1-4)GlcNAc(b1-4)GlcNAc
# In short: as §1
# [24] = molecular target: Neu5Ac(a2-3)GalNAc(b1-4)GlcNAc
# In short: as §1
# [25] = molecular target: Neu5Ac(a2-6)Gal
# In short: as §1
# [26] = molecular target: Neu5Ac(a2-6)Gal(b1-4)GlcNAc6S
# In short: as §1
# [27] = molecular target: Neu5Ac(a2-8)Neu5Ac(a2-8)Neu5Ac(a2-3)Gal(b1-4)Glc
# In short: as §1
# [28] = molecular target: Neu5Ac9Ac(a2-6)Gal(b1-4)GlcNAc
# In short: as §1
# [29] = molecular target: Neu5Gc(a2-3)Gal(b1-4)GlcNAc
# In short: as §1
binder,measurement,setting,value
B1,glycan array binding signal (z-score),[1],-0.334
same,glycan array binding signal (z-score),[2],-0.325
same,glycan array binding signal (z-score),[3],-0.296
same,glycan array binding signal (z-score),[4],-0.321
same,glycan array binding signal (z-score),[5],-0.291
same,glycan array binding signal (z-score),[6],4.88
same,glycan array binding signal (z-score),[7],2.38
same,glycan array binding signal (z-score),[8],4.91
same,glycan array binding signal (z-score),[9],-0.312
same,glycan array binding signal (z-score),[10],4.18
same,glycan array binding signal (z-score),[11],-0.283
same,glycan array binding signal (z-score),[12],-0.311
same,glycan array binding signal (z-score),[13],-0.326
same,glycan array binding signal (z-score),[14],3.34
same,glycan array binding signal (z-score),[15],3.84
same,glycan array binding signal (z-score),[16],6.95
same,glycan array binding signal (z-score),[17],-0.227
same,glycan array binding signal (z-score),[18],-0.347
same,glycan array binding signal (z-score),[19],-0.133
same,glycan array binding signal (z-score),[20],-0.319
same,glycan array binding signal (z-score),[21],1.43
same,glycan array binding signal (z-score),[22],-0.265
same,glycan array binding signal (z-score),[23],-0.357
same,glycan array binding signal (z-score),[24],-0.362
same,glycan array binding signal (z-score),[25],-0.355
same,glycan array binding signal (z-score),[26],-0.298
same,glycan array binding signal (z-score),[27],-0.343
same,glycan array binding signal (z-score),[28],-0.367
same,glycan array binding signal (z-score),[29],-0.34
